Experimental data from PubChem BioAssay (Tox21).
Inconclusive results are not listed. Active and inactive are the calls of the source. Unless noted, the call rests on the fitted dose curve; in most records, active means well fitted curve in the direction sought with a large enough effect in the repeat runs; inconclusive means weak or mixed curves; inactive means no such curve, though single readings can be large; an effect the other way counts as inactive or inconclusive.

How the values were obtained:
[1] = qHTS assay to identify small molecule antagonists of the estrogen receptor beta (ER-beta) signaling pathway - cell viability counter screen (AID 1259382);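 further: HEK293T cells carrying ER-beta-UAS-bla reporter stimulated with estradiol; series mostly up to about 92 µM; nearly all actives have a fitted effect of over 55% in size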
How it was run: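 ER-beta-UAS-bla HEK293T cells in 2% charcoal-stripped FBS medium, treated with compound plus 1 nM 17-beta-estradiol for 16 h at 37C. Viability read by CellTiter-Glo luminescence after 30 min at room temperature in the same wells.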

[2] = qHTS assay to identify small molecule agonists or antagonists of the thyroid stimulating hormone receptor (TSHR) signaling pathway - wild type cell line counter screen (AID 1259384; calls by dose curve)
How it was run: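 Wild-type Hek293 cells, 800/well, 18 h at 37C, then compound with Ro20-1724 for 30 min RT. cAMP by HTRF (cAMP-d2/anti-cAMP cryptate), 1 h RT, fluorescence read. 15 concentrations, triplicates.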

[3] = biological target: Thyrotropin receptor (Homo sapiens) (UniProt P16473); assay: qHTS assay to identify small molecule antagonists of the thyroid stimulating hormone receptor (TSHR) signaling pathway (AID 1259385; calls by dose curve; further: nearly all actives have a fitted effect of over 20% in size)
Thyrotropin receptor (Homo sapiens), sequence (P16473 whole entry, looked up): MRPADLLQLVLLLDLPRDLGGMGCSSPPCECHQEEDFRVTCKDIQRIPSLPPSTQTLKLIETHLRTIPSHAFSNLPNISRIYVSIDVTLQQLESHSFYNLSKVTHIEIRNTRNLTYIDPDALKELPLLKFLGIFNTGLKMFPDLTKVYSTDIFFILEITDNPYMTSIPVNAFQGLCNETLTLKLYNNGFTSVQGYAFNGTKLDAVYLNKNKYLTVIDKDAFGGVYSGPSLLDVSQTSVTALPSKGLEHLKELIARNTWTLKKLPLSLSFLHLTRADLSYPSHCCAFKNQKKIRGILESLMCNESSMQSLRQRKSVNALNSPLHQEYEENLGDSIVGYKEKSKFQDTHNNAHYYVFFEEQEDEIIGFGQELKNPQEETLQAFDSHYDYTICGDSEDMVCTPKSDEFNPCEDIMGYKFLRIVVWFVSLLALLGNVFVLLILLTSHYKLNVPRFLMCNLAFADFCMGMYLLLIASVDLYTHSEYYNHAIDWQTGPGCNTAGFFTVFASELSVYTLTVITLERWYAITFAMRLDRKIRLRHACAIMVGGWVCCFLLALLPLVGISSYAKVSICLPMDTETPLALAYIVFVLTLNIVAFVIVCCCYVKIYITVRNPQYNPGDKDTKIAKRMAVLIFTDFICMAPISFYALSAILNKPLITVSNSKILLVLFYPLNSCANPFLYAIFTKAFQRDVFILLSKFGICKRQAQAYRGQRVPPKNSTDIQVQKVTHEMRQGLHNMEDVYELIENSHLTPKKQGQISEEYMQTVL
How it was run: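 TSHR-HEK293 cells (800/well) plated 18 h, then compounds with Ro20-1724 and TSH at 1.5 ng/mL final, 30 min at room temperature. cAMP quantified by HTRF (cAMP-d2/anti-cAMP-cryptate, 1 h); 15 concentrations in triplicate.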

[4] = qHTS assay to identify small molecule agonists of the estrogen receptor alpha (ER-alpha) signaling pathway in the presence of an antagonist - cell viability counter screen (AID 1259386);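 further: series mostly up to about 92 µM; cells exposed to compounds for 22 h at 37 °C before the viability read; nearly all actives have a fitted effect of over 30% in size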
How it was run: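 Cell viability in VM7Luc4E2 cells (endogenous full-length ER-alpha) measured by CellTiter-Fluor fluorescence in the same wells as the luciferase screen. Cells pre-cultured 5 days in charcoal-stripped serum, then treated 22 h with compounds at 15 concentrations plus 10.0nM ICI-182,780.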

[5] = biological target: Progesterone receptor (Homo sapiens) (UniProt P06401); assay: qHTS assay to identify small molecule agonists of the progesterone receptor (PR) signaling pathway (AID 1346784; calls by dose curve; further: nearly all actives have a fitted effect of over 30% in size)
Progesterone receptor (Homo sapiens), sequence (P06401 whole entry, looked up): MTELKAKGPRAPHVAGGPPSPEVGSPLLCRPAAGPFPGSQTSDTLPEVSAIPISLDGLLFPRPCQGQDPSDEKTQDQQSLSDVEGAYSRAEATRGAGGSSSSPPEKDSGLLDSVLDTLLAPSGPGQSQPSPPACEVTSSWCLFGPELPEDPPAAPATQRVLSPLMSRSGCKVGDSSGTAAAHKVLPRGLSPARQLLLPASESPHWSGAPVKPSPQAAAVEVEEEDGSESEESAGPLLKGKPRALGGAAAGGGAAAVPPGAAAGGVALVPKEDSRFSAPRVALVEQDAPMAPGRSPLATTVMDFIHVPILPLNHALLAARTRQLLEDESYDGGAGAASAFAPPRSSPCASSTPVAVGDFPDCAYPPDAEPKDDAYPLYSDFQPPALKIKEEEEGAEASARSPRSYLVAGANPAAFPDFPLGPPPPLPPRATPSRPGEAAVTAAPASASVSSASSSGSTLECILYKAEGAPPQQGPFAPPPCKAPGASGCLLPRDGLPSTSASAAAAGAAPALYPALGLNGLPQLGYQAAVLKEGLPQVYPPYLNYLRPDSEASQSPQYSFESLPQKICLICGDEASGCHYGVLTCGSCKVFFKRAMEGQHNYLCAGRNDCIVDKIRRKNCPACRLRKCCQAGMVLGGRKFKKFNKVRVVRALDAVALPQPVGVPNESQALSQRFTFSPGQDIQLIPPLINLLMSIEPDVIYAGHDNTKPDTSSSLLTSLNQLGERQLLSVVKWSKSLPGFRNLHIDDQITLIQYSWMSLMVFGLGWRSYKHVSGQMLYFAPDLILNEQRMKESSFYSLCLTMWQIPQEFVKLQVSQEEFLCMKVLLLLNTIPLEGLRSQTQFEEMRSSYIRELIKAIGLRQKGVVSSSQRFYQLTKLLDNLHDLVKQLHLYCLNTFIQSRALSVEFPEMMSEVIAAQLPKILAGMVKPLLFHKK
How it was run: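 Compounds were tested for PR agonism in HEK 293T cells bearing a beta-lactamase gene under UAS control. Treatment lasted 16 hr at 37C; signal came from fluorescence of a FRET substrate.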

[6] = biological target: Progesterone receptor (Homo sapiens) (UniProt P06401); assay: qHTS assay to identify small molecule antagonists of the progesterone receptor (PR) signaling pathway (AID 1346795; active means well fitted inhibition curve with a large enough effect in the signal ratio in the repeat runs, not every such curve was filed as active; the % refers to the signal ratio)
How it was run: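 In HEK293T cells bearing the PR-UAS-bla reporter, compound effects on promegestone-driven (1 nM) beta-lactamase expression are assessed after 16 hr using a fluorescent FRET substrate incubated 2 hr at room temperature.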

[7] = qHTS assay to identify small molecule antagonists of the progesterone receptor (PR) signaling pathway - cell viability counter screen (AID 1346798); further: series mostly up to about 92 µM; nearly all actives have a fitted effect of over 50% in size
How it was run: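 Following a 4 hr attachment, PR-UAS-bla HEK293T cells in charcoal-stripped FBS medium were exposed to compounds with R5020 for 16 hr; CellTiter-Glo was added and luminescence read after 30 min at room temperature.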

[8] = qHTS assay to identify small molecule agonists of the progesterone receptor (PR) signaling pathway - cell viability counter screen (AID 1346799; calls by dose curve; further: nearly all actives have a fitted effect of over 45% in size)
How it was run: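 Here, 3,000 PR-UAS-bla HEK293T cells per well were treated with compounds for 16 hr after a 6 hr preincubation at 37C and 5% CO2; cell viability is the CellTiter-Glo luminescence signal.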

[9] = qHTS assay to identify small molecule antagonists of the TGF-beta/Smad signaling pathway - cell viability counter screen (AID 1346824); further: nearly all actives have a fitted effect of over 50% in size
How it was run: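 SBE-bla HEK 293T cells, incubated overnight, then compound plus 0.25 ng/mL TGF-beta1 (stock added) for 5 hr at 37 C. Viability was read in the same wells by CellTiter-Glo luminescence after 30 min at room temperature.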

[10] = qHTS assay to identify small molecule agonists of the TGF-beta/Smad signaling pathway - cell viability counter screen (AID 1346829); further: top concentration of the series differs between compounds; nearly all actives have a fitted effect of over 45% in size
How it was run: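 CellTiter-Glo luminescence readout; SBE-bla HEK 293T cells, overnight plating, compound 5 hr at 37 C/5% CO2, then bla substrate 2 hr RT, then CellTiter-Glo 30 min RT.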

[11] = qHTS assay to identify small molecule agonists of the TGF-beta/Smad signaling pathway (AID 1346859; active means well fitted activation curve with a large enough effect in the signal ratio in the repeat runs, not every such curve was filed as active; the % refers to the signal ratio; further: series mostly up to about 77 µM)
How it was run: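 Each well held 4,000 SBE-bla HEK 293T cells incubated overnight before compound addition; 5 hr later the cleavable FRET substrate went on for 2 hr at room temperature, and fluorescence was read at two emissions.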

[12] = Human pregnane X receptor (PXR) small molecule agonists, qHTS cell viability counter screen (AID 1346977); further: nearly all actives have a fitted effect of over 50% in size
How it was run: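 Tox21 qHTS format; PXR-Luc HepG2, 2,000/well, charcoal-stripped FBS 5%. Cpd exposure 24hr. Read: CellTiter-Fluor fluorescence, multiplexed with luciferase.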

[13] = Caspase-3/7 induction in HepG2 cells by small molecules, qHTS assay (AID 1346978); further: nearly all actives have a fitted effect of over 15% in size
How it was run: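 Wild-type HepG2 cells, 2,000/well, settled 5 hr at 37 C and 5% CO2, then compound-treated for 17 hr; caspase-3/7 activity read by luminescent Caspase-Glo 3/7 after 30 min at room temperature.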

[14] = Caspase-3/7 induction in CHO-K1 cells by small molecules, qHTS cell viability counter screen (AID 1346979); further: nearly all actives have a fitted effect of over 35% in size
How it was run: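 CellTiter-Fluor viability check, qHTS format: wild-type CHO-K1, 16hr compound treatment, 1hr reagent incubation, fluorescence read.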

[15] = Caspase-3/7 induction in CHO-K1 cells by small molecules, qHTS assay (AID 1346980); further: nearly all actives have a fitted effect of over 15% in size
How it was run: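 Wild-type CHO-K1 cells exposed to compounds for 17hr at 37 C, 5% CO2. Caspase-3/7 activity then measured by Caspase-Glo 3/7 luminescence after 30min at room temperature.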

[16] = Caspase-3/7 induction in HepG2 cells by small molecules, qHTS cell viability counter screen (AID 1346981); further: series mostly up to about 92 µM; nearly all actives have a fitted effect of over 30% in size
How it was run: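 Wild-type HepG2 cells, 2,000/well, settled 5 hr at 37 C, 5% CO2 before compound addition. Viability read by CellTiter-Fluor fluorescence, reagent added after 16 hr compound exposure, then 1 hr at 37C, in the same wells as the caspase read.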

[17] = biological target: Estrogen receptor (Homo sapiens) (UniProt P03372); assay: qHTS assay to identify small molecule agonists of the estrogen receptor alpha (ER-alpha) signaling pathway in the presence of an antagonist (AID 1259383; calls by dose curve; further: top concentration of the series differs between compounds; nearly all actives have a fitted effect of over 15% in size)
Estrogen receptor (Homo sapiens), sequence (P03372 whole entry, looked up): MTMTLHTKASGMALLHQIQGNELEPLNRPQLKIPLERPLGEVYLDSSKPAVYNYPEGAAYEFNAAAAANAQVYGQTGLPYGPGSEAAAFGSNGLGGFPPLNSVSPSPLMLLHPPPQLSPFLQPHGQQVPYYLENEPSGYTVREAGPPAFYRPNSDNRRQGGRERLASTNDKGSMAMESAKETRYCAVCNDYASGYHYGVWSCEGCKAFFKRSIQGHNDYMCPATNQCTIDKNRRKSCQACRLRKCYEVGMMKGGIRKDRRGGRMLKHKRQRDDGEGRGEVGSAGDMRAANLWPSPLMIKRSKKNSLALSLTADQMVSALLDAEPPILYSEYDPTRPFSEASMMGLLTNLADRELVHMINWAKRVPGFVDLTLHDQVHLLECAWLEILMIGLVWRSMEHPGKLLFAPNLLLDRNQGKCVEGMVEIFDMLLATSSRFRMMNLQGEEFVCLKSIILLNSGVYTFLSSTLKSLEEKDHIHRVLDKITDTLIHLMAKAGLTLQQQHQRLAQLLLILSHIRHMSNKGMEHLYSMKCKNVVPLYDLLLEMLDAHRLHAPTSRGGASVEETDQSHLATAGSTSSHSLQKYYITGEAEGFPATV
How it was run: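 VM7Luc4E2 cells express endogenous full-length ER-alpha with an ERE-luciferase reporter and were hormone-deprived for 5 days. Compounds at 15 concentrations were added with 10.0nM ICI-182,780 for 22hr at 37C. Luminescence was read with ONE-Glo.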

[18] = biological target: Thyrotropin-releasing hormone receptor (Homo sapiens) (UniProt P34981); assay: qHTS assay to identify small molecule antagonists of the thyrotropin-releasing hormone receptor (TRHR) signaling pathway (AID 1346877; active means well fitted inhibition curve with a large enough effect in the repeat runs, not every such curve was filed as active; further: series mostly up to about 51 µM)
Thyrotropin-releasing hormone receptor (Homo sapiens), sequence (P34981 whole entry, looked up): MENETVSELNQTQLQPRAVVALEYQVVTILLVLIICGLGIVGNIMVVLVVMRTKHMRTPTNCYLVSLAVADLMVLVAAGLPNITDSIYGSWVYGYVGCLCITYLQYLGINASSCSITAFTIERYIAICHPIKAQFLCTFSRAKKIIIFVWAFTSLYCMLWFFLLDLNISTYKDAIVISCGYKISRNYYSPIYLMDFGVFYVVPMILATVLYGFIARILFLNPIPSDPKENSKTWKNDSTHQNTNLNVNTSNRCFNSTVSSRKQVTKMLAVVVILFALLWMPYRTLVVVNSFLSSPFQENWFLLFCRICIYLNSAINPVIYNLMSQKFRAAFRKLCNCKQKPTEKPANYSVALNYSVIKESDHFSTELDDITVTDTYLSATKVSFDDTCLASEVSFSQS
How it was run: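 TRHR-expressing HEK293 cells loaded with calcium dye for 2 h at 37 C; compounds pre-incubated 5 min at room temperature before TRH challenge at 1 nM final. Intracellular calcium fluorescence read kinetically for 3 min; 15 concentrations in triplicate.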

[19] = biological target: Thyrotropin-releasing hormone receptor (Homo sapiens) (UniProt P34981); assay: qHTS assay to identify small molecule agonists of the thyrotropin-releasing hormone receptor (TRHR) signaling pathway (AID 1346891; calls by dose curve; further: series mostly up to about 58 µM)
How it was run: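 Screening of agonists relied on calcium signalling in HEK293 cells expressing human TRHR: dye loading 2 h at 37 °C preceded compound addition and a 3-min fluorescence time course.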

Measured: Potency

CCOC(=O)OCC/C(SC(=O)OCC)=C(\C)N(C=O)Cc1cnc(C)nc1N
not listed: [17] | [18] | [19]
inactive: all other assays above

Cc1c(C(C)C)c(=O)n(-c2ccccc2)n1C
not listed: [2] | [3] | [6] | [18] | [19]
inactive: all other assays above

C=C(C)C(=O)OCCCCCCOC(=O)C(=C)C
not listed: [8] | [17]
inactive: all other assays above

CC(=O)Nc1ccc(C)cc1
not listed: [2] | [3] | [7]
inactive: all other assays above

CCNC(=O)NCCCOc1cccc(CN2CCCCC2)c1
not listed: [2] | [3] | [14]
inactive: all other assays above

CCCCCN(CCCOC)C(=O)C(CCC(=O)O)NC(=O)c1ccc(Cl)c(Cl)c1 (stereo not drawn)
not listed: [2] | [3] | [7] | [8]
inactive: all other assays above

COc1ccc(OC)c(NC(=O)CC(C)=O)c1
not listed: [17]
inactive: all other assays above

C=C(C)C(=O)OC
not listed: [17] | [18] | [19]
inactive: all other assays above

SCCSCCS
not listed: [17]
inactive: all other assays above

C[Si]1(C)N[Si](C)(C)N[Si](C)(C)N1
not listed: [2] | [3] | [8]
inactive: all other assays above

O=C(c1ccc2c(c1)C(=O)OC2=O)c1ccc2c(c1)C(=O)OC2=O
not listed: [17]
inactive: all other assays above

CCC(C)N (stereo not drawn)
not listed: [2] | [3] | [8]
inactive: all other assays above

O=S(=O)(O)c1cc(O)ccc1O
not listed: [17]
inactive: all other assays above

CC(=O)N(CC(O)CO)c1c(I)c(C(=O)NCC(O)CO)c(I)c(C(=O)NCC(O)CO)c1I (stereo not drawn)
not listed: [2] | [3] | [8] | [18] | [19]
inactive: all other assays above

CC(=O)OCC(=O)[C@@]1(O)[C@H](OC(C)=O)C[C@H]2[C@@H]3CCC4=CC(=O)C=C[C@]4(C)[C@@]3(F)[C@@H](O)C[C@@]21C
not listed: [2] | [3] | [6] | [8]
inactive: all other assays above
